A selection: hits, their analogues and other compounds. The true share with any hit is near 4.4%.
tim10-1 inh = growth inhibitors of tim10-1 mutant yeast, primary screen, luminescence, uHTS. S. cerevisiae tim10-1 ts strain growth, BacTiter-Glo, 24 h. inhibition, % at 20 µM. hit rate 2.2% among 330,000;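 active means inhibition of at least 40%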;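 further: mutant grown at 25 °C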
PfHsp90 set2 = growth inhibition of PfHsp90-expressing yeast, primary screen, antimalarial PfHsp90 inhibitor project, S. cerevisiae, BacTiter-Glo luminescence, single point, set 2 | BacTiter-Glo ATP, 48 h; yeast lacking PDR1 and PDR3 efflux regulators | inhibition, % at 9.4 µM | hit rate 0.32% among 310,000 | AID 504621, 2011;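 active means every replicate shows inhibition above about 80%, whatever the replicate mean, limit read from the data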
TIM10 inh = growth inhibitors of isogenic TIM10 control yeast, primary screen, counter-screen for tim10-1 yeast inhibitor project, luminescence, uHTS; S. cerevisiae TIM10 strain growth, BacTiter-Glo luminescence, 24 h; hit rate 1.4% among 330,000; inhibition, % at 10 µM; AID 463195, 2010;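 active means inhibition of 40% or more at the single tested concentration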;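 further: wild-type TIM10 isogenic control strain grown at permissive 25 °C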
tim23-1 inh = growth inhibitors of tim23-1 mutant yeast, primary screen, luminescence, uHTS; S. cerevisiae tim23-1 growth, BacTiter-Glo luminescence, 24 h; hit rate 1.3% among 330,000; AID 463212, 2010; inhibition, % at 20 µM;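 active means growth inhibition of the mutant yeast at or above 50%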;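 further: temperature-sensitive mutant grown at 25 °C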
SKKanGAS inh = S. pyogenes SKKanGAS growth inhibitors in kanamycin, primary screen, streptokinase expression inhibitor project, SKKanGAS strain, BacTiter-Glo luminescence | 6 h | inhibition, % at 7.5 µM | hit rate 1.3% among 300,000 | AID 1662, 2009;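 active means mean replicate score, as percent of positive control median, at least 50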;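 further: strain carries kanamycin resistance gene driven by streptokinase promoter and grows in 40 µg/ml kanamycin; loss of luminescence reflects streptokinase promoter inhibition or plain growth inhibition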
Of the large screens only hits and unclear results are named; the others gave an inactive call.

Cc1sc2nc(SCC(=O)NCc3ccco3)n(C)c(=O)c2c1C	none
CC(C)N(C(=O)CSc1ccc(S(=O)(=O)N2CCCCC2)cn1)c1ccccc1	none (no result: PfHsp90 set2, SKKanGAS inh)
CCc1cc(=O)oc2cc(C)cc(OC(C)C(=O)NCc3cccnc3)c12 (centres undefined)	none
CC(=O)c1ccc(OCCCN2CCCCC2)cc1	none
Clc1ccc(-n2nnnc2-c2cnc3ccc(Cl)cc3c2-c2ccccc2)cc1	none
O=C(Cc1ccc(Br)cc1)Nc1nc2ccccc2[nH]1	SKKanGAS inh 57.0
Cc1[nH][nH]c(=O)c1C(c1c(C)[nH][nH]c1=O)c1cn(Cc2ccc(Cl)c(Cl)c2)c2ccccc12	SKKanGAS inh 69 (no result: tim10-1 inh, TIM10 inh, tim23-1 inh)
O=C(Nc1nccs1)c1sc2cc(Cl)ccc2c1Cl	SKKanGAS inh 66.3 (no result: PfHsp90 set2)
O=S(=O)(Nc1ccc(O)c(Sc2nc3ccccc3s2)c1)c1cccc2ccccc12	SKKanGAS inh 81
COc1ccc(C(=O)CSc2nnc3ccc(-c4ccccn4)nn23)cc1	none
O=c1cc(C2CCCCC2)[nH]c(=O)[nH]1	none (no result: tim10-1 inh, TIM10 inh, tim23-1 inh, SKKanGAS inh)
COc1cccc(-c2nc(N3CCN(C)CC3)c3ccccc3n2)c1O	none
O=C(Cc1ccccc1)N/N=C/c1cc(Br)cc(Br)c1O	SKKanGAS inh 112
Cc1ccc(N/N=C2\CS(=O)(=O)N(C)c3ccsc32)cc1	SKKanGAS inh 101
O=C(COc1ccccc1)NNC(=S)NC(=O)c1ccccc1	SKKanGAS inh 75
COc1ccccc1C(=O)Nc1cccc(C(=O)c2ccccc2)c1	none
CCn1c(=O)c(C(=O)NCCc2ccccc2)c(O)c2ccccc21	none
CCOc1cc2c(cc1OCC)CN(C(=O)c1cccc(S(=O)(=O)N3CCCC3)c1)CC2	none (no result: SKKanGAS inh)
O=C(c1ccccc1)C(O)c1ccccc1 (centres undefined)	none (no result: SKKanGAS inh)
COc1ccc(Oc2nc(-c3ccccn3)ncc2OC)cc1	SKKanGAS inh 53.8
Cc1ccc2occ(/C=N/NC(=O)c3ccc(Cl)cc3)c(=O)c2c1	none
CCCCN(C(=O)c1ccc(S(=O)(=O)N2CCC(C)CC2)cc1)C1CCS(=O)(=O)C1 (centres undefined)	none (no result: PfHsp90 set2)
COc1ccc(C(=O)Oc2ccc(F)cc2C(=O)/C=C/c2ccc(OC)c(OC)c2)cc1	none
Cc1ccc(/C=C/C(=O)NN2CCN(C)CC2)cc1	none
O=C(O)/C=C/c1cn(-c2ccccc2)nc1-c1cc2ccccc2o1	PfHsp90 set2 90
CCCCC(=O)NC(c1ccccc1OC)c1ccc2cccnc2c1O (centres undefined)	PfHsp90 set2 106
O=C(Nc1nc2ccccc2n1CCOc1ccccc1)c1ccco1	SKKanGAS inh 77.1
CCc1nc(N)nc(N)c1-c1ccc(Cl)cc1	SKKanGAS inh 69.9
Cc1nc(NC(=O)c2ccc(Cl)cc2)sc1-c1csc(Nc2cccc(F)c2)n1	SKKanGAS inh 73.4 (no result: tim10-1 inh, PfHsp90 set2, TIM10 inh, tim23-1 inh)
CCC1CN(C(=O)N2CCC(C(=O)NCc3ccco3)CC2)c2cc(C)ccc2O1 (centres undefined)	none
CCc1noc(C)c1C(=O)OCC(=O)NC(=O)c1ccccc1	SKKanGAS inh 50
CC(C)(C)c1ccccc1OCCCCCn1ccnc1	SKKanGAS inh 63.2
CC(C)CC(=O)/C(=C\c1ccc(Cl)cc1Cl)n1cncn1	PfHsp90 set2 129.2 (no result: tim10-1 inh, TIM10 inh, tim23-1 inh)
Cc1sc2nc(C3CC3)nc(SCC(=O)NCc3ccco3)c2c1C	PfHsp90 set2 84
Cc1ccc(C(=O)NCC(=O)NC23CC4CC(CC(C4)C2)C3)cc1	none
O=[N+]([O-])c1cc(/C=N/O)ccc1Sc1ccccc1	none
Cc1ccccc1NC1=C/C(=N\S(=O)(=O)c2ccc(C(=O)O)cc2)c2ccccc2C1=O	SKKanGAS inh 94.9
Cc1csc(NC(=O)c2c(O)c3c(n(CC(C)C)c2=O)CCCC3)n1	SKKanGAS inh 61
COc1ccc(C(=O)NC(=S)NNC(=O)COc2ccccc2)cc1	SKKanGAS inh 88
CCOc1cc([N+](=O)[O-])cc(/C=N/NC(=O)c2c(-c3ccccc3)noc2C)c1O	SKKanGAS inh 91.8
Cc1ccc(Cl)cc1NC(=S)N/N=C/c1cccc2ccccc12	SKKanGAS inh 80.1
Cc1cc(-c2csc3nc[nH]c(=S)c23)cc(C)c1C	SKKanGAS inh 92
C=CCn1c(=O)c(C(=O)NCc2ccccc2)c(O)c2ccccc21	SKKanGAS inh 55
COc1ccccc1NC(=O)CCN1C(=O)C2C3CCC(C3)C2C1=O (centres undefined)	none
O=C(Nc1ncccc1Cl)C(Sc1ccccc1)c1ccccc1 (centres undefined)	none
CC(C)(C)c1cc[n+](C2=C([O-])c3ccccc3C(=O)/C2=N\S(=O)(=O)c2ccccc2)cc1	SKKanGAS inh 86 (no result: PfHsp90 set2)
O=C(c1cc(-c2ccccc2)nc2ccccc12)N1CCN(c2ccccc2O)CC1	SKKanGAS inh 67
CCN(CC(=O)NCc1ccc(F)cc1)C(=O)c1oc2ccccc2c1C	none
Fc1ccc(C2=Nn3c(nnc3-c3n[nH]c4c3CCC4)SC2)cc1	none
Cc1c(NC(=O)c2cccc(NC(=O)COc3ccc(C#N)cc3)c2)c(=O)n(-c2ccccc2)n1C	none (no result: SKKanGAS inh)
COc1ccc2c(c1)CN(C)S(=O)(=O)c1ccccc1-2	none (no result: SKKanGAS inh)
CCCC(=O)NC(c1ccc(Cl)cc1Cl)c1ccc2cccnc2c1O (centres undefined)	SKKanGAS inh 89
O=S(=O)(/C=C/c1ccccc1)NC1CCCCCCC1	PfHsp90 set2 88.4
CC(C)C(C(=O)Nc1ccncc1)c1ccc(Cl)cc1 (centres undefined)	none
CC(NC(=O)Nc1nnc(C(F)(F)F)s1)(C(F)(F)F)C(F)(F)F	SKKanGAS inh 84.1
CCN(CC)CCNC(=O)c1cc(Br)c(N)cc1OC	none (no result: SKKanGAS inh)
O=C(NC(Cc1cccc(F)c1)C(=O)O)C1CCCCC1 (centres undefined)	none (no result: SKKanGAS inh)
COc1ccc2nc(N/C(N)=N/C(=S)Nc3cccc(C)c3)nc(C)c2c1	none
